Data on 6 compounds can be found in PubChem BioAssay (EPA / NIEHS).

Several values for one entry are separate records, joined by “and”; a condition that tells them apart may be missing. Identical values can stand only once. Activity calls are given as the source filed them. How the source made its calls: active means hit-call score of the fitted dose curve at least 0.9, where 1 is the maximum; inactive means score below 0.9.

Read-out in this test: Glutamate-cysteine ligase regulatory (GCLM), GCLM (gene 2730)
The experiment in a line: LTEA_HepaRG_GCLM: Life Technologies and Expression Analysis (LTEA) Assay for Glutamate-cysteine ligase regulatory (GCLM) using HepaRG (AID 2283500). Conditions: mRNA level, 48 h; actives raise or lower the signal. A digest of the protocol:
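Differentiated HepaRG cells exposed 48 h in serum-free induction medium to eight half-log concentrations up to 100 uM (0.5% DMSO). GCLM mRNA by TaqMan qRT-PCR, normalized to ACTB, GAPDH and POLR2A; bidirectional fit versus DMSO.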
For `COC(=O)c1ccc(C(=O)OC)cc1`, the compound was called inactive.
In the case of `CC/C(=C(\c1ccccc1)c1ccc(OCCN(C)C)cc1)c1ccccc1`, the AC50 was 74 µM (active) and 50 µM (active).
`C[C@]12CC[C@@H]3c4ccc(O)cc4CC[C@H]3[C@@H]1CC[C@@H]2O`: the compound was classed as inactive.
For the compound `C=C(C)C(N)=O`, the call was inactive.
Same read-out and setting: as for `CCCCOCCOCCO`, the entry is “inactive”; as for `O=C(c1ccc(OCCN2CCCCC2)cc1)c1c(-c2ccc(O)cc2)sc2cc(O)ccc12`, “inactive”.

By AC50 is commonly meant the midpoint of the concentration-response curve, whichever way the signal moves.
